Results: PubChem BioAssay AID686978 (National Center for Advancing Translational Sciences (NCATS), 2013)
Values joined by “and” are separate entries in the source; they are usually repeats but may differ in a detail not shown here. Equal values may be shown once. The whole screen tested about 420,000 compounds, of which about 64,000 (15%) were called active. Not shown: some 27% with an inconclusive outcome. Calls come from the whole dose curve; as a rule, active = well fitted inhibition curve with a large enough effect; inconclusive = small, poorly fitted or top-dose-only effect; inactive = flat fitted curve, though single readings scatter. The full list was thinned out, with actives kept by preference.

experiment: qHTS for Inhibitors of human tyrosyl-DNA phosphodiesterase 1 (TDP1): qHTS in cells in absence of CPT; settings: DT40 Tdp1-/- hTDP1 cells, no CPT, ATP luminescence, 48 h; series mostly up to 46.2 µM; activity change, negative = growth inhibition: at the top concentration; note: nearly all actives have a fitted effect of over 55% in size
Outline: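 Cells were dispensed at 400 per well, compounds added by pin tool, plates incubated ≥48 hr at 37 °C, then CellTiter-Glo added for 30 min at room temperature before luminescence reading. Line: DT40 Tdp1-/- complemented with hTDP1; camptothecin omitted.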
% is set by controls: 0 for no effect and ±100 for the full control effect; potency is the fitted concentration of half-maximal effect.

SMILES | activity change, negative = growth inhibition | Potency
COc1ccccc1C1=NCc2nnc(CSC)n2-c2ccc(Cl)cc21 | -17% (inactive) | –
CCC1(C)CC(CCNCc2ccc(N(C)C)cc2)(c2ccc(F)cc2)CCO1 (stereo unspecified) | – | 16.4 µM (active)
O=C(N/N=C/c1c(O)n(Cc2ccccc2)c(=O)[nH]c1=O)c1ccccc1 | -13.8% (inactive) | –
COc1ccc(C)cc1N(CC(=O)N1CCC(C)CC1)S(=O)(=O)c1ccc(C)cc1 | – | 13 µM (active)
CC1=CC(=Cc2sc3ccccc3[n+]2C)C=C(C)O1 | – | 0.0164 µM (active)
Fc1ccc(C(OCCN2CCN(C/C=C\c3ccccc3)CC2)c2ccc(F)cc2)cc1 | – | 6.68 µM (active)
COC1=C[C@]23CCCN2CCc2cc4c(cc2[C@@H]3[C@@H]1O)OCO4 | -13.2% [at 9.04 µM] (inactive) | –
COc1ccc(NC(=O)N2Cc3ccccc3-n3nncc3C2)cc1 | -16.8% (inactive) | –
CN(C)CC1CCCCC1=O (stereo unspecified) | – | 13 µM (active)
COC(=O)C1=C(c2ccc(Cl)c(C(F)(F)F)c2)C[C@@H]2CC[C@H]1N2C(=O)NC(C)C | – | 20.6 µM (active)
O=C(Cc1ccc(Cl)cc1)NCCN1CCN(C(=O)Cc2ccc(Cl)cc2)CC1 | – | inactive
Cc1c(C(=O)O)cccc1-n1c(C)cc(/C=C2\C(=O)NC(=O)N(c3ccc4c(c3)OCO4)C2=O)c1C | 0.106% (inactive) | –
O=C(NCC1=C(c2ccc3ccccc3c2)C[C@@H]2CC[C@H]1N2Cc1ccco1)c1cccs1 | – | 23.1 µM (active)
O=C1CC(=O)N(Cc2ccccc2)C(=O)N1CCCCCCN1C(=O)CC(=O)N(Cc2ccccc2)C1=O | 2.08% (inactive) | –
ClC(Cl)(Cl)c1ccccc1 | – | inactive
COC(=O)C(O)(c1ccc(NC(=O)c2ccco2)c(OC)c1)C(F)(F)F (stereo unspecified) | -17.7% (inactive) | –
COC(=O)[C@@]12C[C@@H](CC(=O)NCc3cccc(C(F)(F)F)c3)C(=O)N(Cc3ccco3)C1=CCC(C)(C)C2 | – | 13 µM (active)
Cc1cccc(-n2c(O)c(C=NC34CN5CN(CN(C5)C3)C4)c(=O)[nH]c2=O)c1 | 6.16% (inactive) | –
Cc1cccc(OP(=O)(Oc2cccc(C)c2)OC(c2ccccc2)C(F)(F)F)c1 (stereo unspecified) | – | 16.4 µM (active)
C[C@]12CCC3C(CC[C@H]4[C@H](O)[C@H](O)CC[C@]34C)C1CC[C@@H]2O (stereo partly specified) | – | inactive
CN(C)S(=O)(=O)c1cc(C(=O)N2CCC(C(=O)O)(c3ccccc3)CC2)ccc1Cl | -3.11% (inactive) | –
CC(C)c1ccc(OCC(=O)N2CCN(C)CC2)c(Br)c1 | -11.2% (inactive) | –
COc1ccc(-c2nn(CCC#N)cc2C(=O)Nc2ccc(C(C)=O)cc2)cc1 | 5.46% (inactive) | –
CCN1C(=O)C(=Cc2c(C)n(CC(=O)NCC3CCCO3)c3ccccc23)C(=O)N(CC)C1=S (stereo unspecified) | -23% (inactive) | –

SMILES | activity change, negative = growth inhibition | Potency
O=C(c1cc(S(=O)(=O)N2CCOCC2)ccc1F)N1CCC2(CC1)OCCO2 | -19.4% (inactive) | –
O=C1NC(=O)N(CCc2ccc(F)cc2)C(=O)/C1=C/C=C/c1ccccc1 | – | 6.51 µM (active)
C=CCN1C(=O)NC(=O)/C(=C/c2ccc(OCC(=O)Nc3ccc(C)cc3)cc2)C1=O | 9.3% (inactive) | –
O=C(O)COc1ccccc1/C=C1\C(=O)NC(=O)N(CCC2=CCCCC2)C1=O | 0.529% (inactive) | –
COc1ccc(CNC(=O)c2cc3c(-c4ccccc4F)nn(C)c3s2)c(OC)c1 | – | 6.51 µM (active)
c1ccc2sc(N3CCNCC3)nc2c1 | -0.512% (inactive) | –
CN1[C@@H]2CC[C@H]1CC(OC(=O)c1cc(Cl)cc(Cl)c1)C2 (stereo partly specified) | – | 13.3 µM (active) and 11.9 µM (active)
Cn1cc(C(=O)OCC(=O)N2CCCC2)c2ccccc21 | 3.73% (inactive) | –
CCOC(=O)C(O)(c1ccc(N=Cc2ccccc2O)c(C)c1)C(F)(F)F (stereo unspecified) | 26.3% (inactive) | –
O=C(Nc1cccc(F)c1)N1CC[C@@]2(CCCN(C(=O)Oc3ccccc3)C2)C1 | -69.5% (inactive) | –
CC1C2Cn3c(nc4ccccc43)C1N(C)O2 (stereo unspecified) | 6.08% (inactive) | –
COc1ccc2[nH]cc(CCNCc3ccc(Br)cc3)c2c1 | – | 10.3 µM (active)
Cn1c(O)c(C=NCCN2CCNCC2)c(=O)n(C)c1=O | -2.35% (inactive) | –
O=c1[nH]c(=S)n(C2CC2)c(O)c1/C=N/N1CCOCC1 | -2.56% (inactive) | –
O=C(Nc1cccc(OC(=O)N2CCCCC2)c1)N1CCOCC1 | – | 5.8 µM (active)
Fc1cccc(F)c1CN1CCN(Cc2c(F)cccc2F)CC1 | -22% (inactive) | –
CCC(=O)OC(Cc1ccccc1)(c1ccccc1)C(C)CN(C)C (stereo unspecified) | -21.9% (inactive) | –
CN1CCN(/N=C/c2c[nH]c3ccccc23)CC1 | 2.07% (inactive) | –
O=C(c1cc2nc(-c3ccccc3)cc(-c3ccccc3)n2n1)N1CCC2(CC1)OCCO2 | – | 23.1 µM (active)
CN(C)C(=O)Oc1ccc(NC(=O)N2CCOCC2)cc1 | 15.6% (inactive) | –
N#CC1=C(N)Oc2c(c(=O)oc3ccccc23)C1c1ccccc1OC(=O)c1cccs1 (stereo unspecified) | – | 23.1 µM (active)
NC(=O)Nc1cccc(C(F)(F)F)c1 | -1.7% (inactive) | –
c1csc(CN2CC3(CCNCC3)C2)n1 | -19.2% (inactive) | –
c1ccc2c(c1)[I+]c1ccccc1-2 | – | 33.5 nM (active) and 15.8 nM (active) and 126 nM (active)

SMILES | activity change, negative = growth inhibition | Potency
O=Cc1cn(Cc2ccc(F)cc2Cl)c2ccccc12 | – | 18.4 µM (active)
CCC1(c2ccccc2)C(=O)NC(=O)N(C)C1=O (stereo unspecified) | -2.29% (inactive) | –
CC[N+]1(CCOC(=O)C(O)(c2ccccc2)c2ccccc2)CCCCC1 | -6.5% (inactive) | –
CCN(CC)C(=O)Oc1ccc(NC(=O)N2CCOCC2)cc1 | -9.37% (inactive) | –
c1cc2c(cc1[C@H]1OC[C@H]3[C@@H]1CO[C@@H]3c1ccc3c(c1)OCO3)OCO2 | -21% (inactive) | –
CCOC(=O)c1c(N)n(CCN2CCOCC2)c2nc3ccccc3nc12 | -10.8% (inactive) | –
COc1ccccc1OC(=O)c1ccc(C)c(S(=O)(=O)N2CCOCC2)c1 | -10.1% (inactive) | –
CCOP(=O)(OCC)C(Cc1ccccc1)N=C(c1ccccc1)c1ccccc1 (stereo unspecified) | – | 14.6 µM (active)
Cc1ccc(-c2nc3ccccc3c(=O)n2-c2ccc(Br)cn2)cc1 | – | inactive
CCOC(=O)c1c(C)c(C(=O)N2CCC3(CC2)OCCO3)c(C)n1CC | 4.35% (inactive) | –
COc1ccc(NC(=O)c2cn(CCC#N)nc2-c2ccc([N+](=O)[O-])cc2)cc1 | 2.67% (inactive) | –
Cc1ccc(Cn2c(C)c3cnn(CC(=O)N4CCC5(CC4)OCCO5)c(=O)c3c2C)cc1 | – | 14.6 µM (active)
COC(=O)CN1C(=O)C2(C(C(=O)OC)=C(N)Oc3ccccc32)C2=C1CC(C)(C)CC2=O (stereo unspecified) | -26.2% (inactive) | –
COC(=O)CN(CCCl)P1(=O)OCCCN1CCCl (stereo unspecified) | -9.44% (inactive) | –
C[C@@H]1C[C@@H]2O[C@H]2/C=C\C=C\C(=O)Cc2c(Cl)c(O)cc(O)c2C(=O)O1 | – | 0.164 µM (active)
CN(Cc1cccc2ncccc12)C(=O)c1cnn(-c2nccc(-c3ccccc3F)n2)c1C1CC1 | – | 3.66 µM (active)
C#C[C@]1(O)CC[C@H]2[C@@H]3CCC4=C/C(=N/O)CC[C@@H]4[C@H]3CC[C@@]21CC | – | 21.1 µM (active)
O=C(/C=C/c1cccs1)c1cc(Cl)ccc1OC(=O)N1CCOCC1 | – | 16.4 µM (active)
CCCCCCN=C(CC)c1c(O)n(CCCC)c(=O)[nH]c1=O | – | 25.9 µM (active)
O=[N+]([O-])c1ccc(Cl)c(Cl)c1 | -16.7% (inactive) | –
CC(=O)c1c(O)c(C)c(O)c(Cc2c(O)c3c(c(C(=O)/C=C/c4ccccc4)c2O)OC(C)(C)C=C3)c1O | – | 8.91 µM (active) and 19.8 µM (active) and 13.3 µM (active)
COc1ccc(CCn2c(O)c(C=NCCCn3ccnc3)c(=O)[nH]c2=O)cc1OC | 0.022% (inactive) | –
Nc1ccc(C(=O)N/N=C2/CN3CCC2CC3)cc1 | 0.916% (inactive) | –
COc1ccc(-n2c(-c3ccccc3)nc3ccccc3c2=O)cc1 | – | 13 µM (active)

SMILES | activity change, negative = growth inhibition | Potency
COc1ccc(-n2nnnc2C(c2cccc3ccccc23)N2CCC(n3c(=O)[nH]c4ccccc43)CC2)cc1 (stereo unspecified) | – | 16.4 µM (active)
CCOC(=O)CC(SP1(=S)OCC2(CCCCO2)C(C2CCCCO2)O1)C(=O)OCC (stereo unspecified) | -23.8% (inactive) | –
O=C(NCC(c1cccnc1)N1CCN(c2ccccc2)CC1)Oc1ccccc1 (stereo unspecified) | -19.5% (inactive) | –
COc1cc2c(cc1OC)[C@@H]1C(=O)c3ccc(O)c(CC=C(C)C)c3OC1CO2 (stereo partly specified) | -17.4% (inactive) | –
CC(=O)OC1C2(CC3N4C(=O)C5(CO)SSC4(CC31O)C(=O)N5C)OC(C)C(C)(C)C2=O (stereo unspecified) | – | 0.164 µM (active)
CC1=CC(=O)C2=C(C)C[C@H](O)[C@H]3[C@H](C)C(=O)O[C@@H]3C12 (stereo partly specified) | -4.46% (inactive) | –
CC(=O)c1c(O)c(C)c(O)c(Cc2c(O)c3c(c(C(=O)/C=C\c4ccccc4)c2O)OC(C)(C)C=C3)c1O | – | 13.3 µM (active)
CN(C)C(=O)Oc1ccc2c(c1)O/C(=C\c1ccccc1)C2=O | 1.24% (inactive) | –
COc1ccc(Cn2c(O)c(/C=C3/C=CC=N3)c(=O)[nH]c2=O)cc1 | – | 16.4 µM (active)
c1ccc(CCN2CCC3(CC2)OCCO3)cc1 | -14.2% (inactive) | –
CN(C)C(=O)Oc1cc(=O)n2c3c(cccc13)CCC2 | -22.8% (inactive) | –
CC1CCCN1CCC(C(N)=O)(c1ccccc1)c1ccccc1 (stereo unspecified) | -4.44% (inactive) | –
O=c1oc2ccccc2c(O)c1C(c1ccccc1O)c1c(O)c2ccccc2oc1=O | -17.6% [at 9.04 µM] (inactive) | –
CC12CN3CC(C)(CN(C1)C3c1cccs1)C2 (stereo unspecified) | -6.5% (inactive) | –
CCOC(=O)[C@]12Cc3ccccc3[C@H]1N(C1CCCCC1)C(=O)c1cc(OC)ccc12 | – | 3.66 µM (active)
O=C(COc1ccccc1Cl)Nc1ccc2nc(SCC(=O)N3CCCC3)sc2c1 | – | 16.4 µM (active)
Oc1cc2c(cc1CN1CCN(c3ccccc3)CC1)OCO2 | 0.263% (inactive) | –
CC(C)c1ccc(-n2c(O)c(/C=N/N3CCOCC3)c(=O)[nH]c2=S)cc1 | -8.98% (inactive) | –
CCCCn1c(O)c(C(CC)=NCc2ccco2)c(=O)[nH]c1=O | -24.9% (inactive) | –
CCCC[N+]1(C)C2CC(OC(=O)C(CO)c3ccccc3)CC1C1OC12 (stereo unspecified) | 13.9% (inactive) | –
Cc1cccc(-n2c(O)c(/C=N/N3CCOCC3)c(=O)[nH]c2=S)c1 | 7.08% (inactive) | –
O=C(CSC1c2ccccc2-c2ccccc21)N/N=C/c1ccccc1 | -16.6% (inactive) | –
C=Cn1ccnc1P(=S)(c1cc(N(CC)CC)ns1)c1nccn1C=C | -23% (inactive) | –
COc1ccc(-c2cc(NC=O)c3ncc(-c4cc(OC)c(OC)c(OC)c4)n3c2)c(OC)c1 | – | 0.82 µM (active)
